Data from PubChem BioAssay (NCATS).
Results filed as inconclusive are left out. Entries that show only a call come without a potency. A number with no mark means an inactive call. Active and inactive are the calls of the source. Calls follow the shape of the dose curve; as a rule, active = well fitted curve in the direction sought with a large enough effect; inconclusive = small, poorly fitted or top-dose-only effect, or another doubt; inactive = no such curve, though single readings can be large; an effect the other way counts as inactive or inconclusive.

Key:
[1] = target: Cellular tumor antigen p53 (Homo sapiens) (UniProt P04637); assay: Primary qHTS for small molecule compounds that upregulate eGFP-tagged delta133p53alpha (in N-terminal) cells. (AID 2060322); conditions: NCI-H358 eGFP-delta133p53alpha fluorescence, 24 h; activation: active compounds read high; also: nearly all actives have a fitted effect of over 75% in size; also: potency is read from the fitted curve at half-maximal effect;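 as to activation: cells pre-induced with doxycycline then dosed without doxycycline; series mostly up to about 56 µM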
Sequence of Cellular tumor antigen p53 (Homo sapiens) (P04637 whole entry, looked up): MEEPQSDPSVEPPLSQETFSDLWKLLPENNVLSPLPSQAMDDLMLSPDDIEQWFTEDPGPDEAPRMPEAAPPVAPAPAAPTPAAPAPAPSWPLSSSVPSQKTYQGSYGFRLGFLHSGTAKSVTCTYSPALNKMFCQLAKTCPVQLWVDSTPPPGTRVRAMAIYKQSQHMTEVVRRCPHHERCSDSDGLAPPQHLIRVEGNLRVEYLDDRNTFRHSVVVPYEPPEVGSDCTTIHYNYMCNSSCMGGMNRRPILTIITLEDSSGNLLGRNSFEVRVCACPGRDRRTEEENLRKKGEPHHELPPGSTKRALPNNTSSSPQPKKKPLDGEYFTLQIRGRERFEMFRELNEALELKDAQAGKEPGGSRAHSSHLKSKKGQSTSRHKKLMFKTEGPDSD
Outline: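 NCI-H358 cells pre-induced 24 h with 10 ng/ml doxycycline for eGFP-delta133p53alpha, plated dox-free and exposed 24 h at 37C to titrated compounds. Fixed, Hoechst-stained; gated GFP peak intensity by laser scanning cytometry, normalized to DMSO (0%) and 57.5 uM 5-azacytidine (100%).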

[2] = target: Aldehyde dehydrogenase, mitochondrial (Homo sapiens) (UniProt P05091); assay: qHTS for Inhibitors of the Aldehyde Dehydrogenase Family (ALDH2) Primary screen (AID 2061308); also: nearly all actives have a fitted effect of over 55% in size

Row | Compound | activation [1] [%] | Potency [2] | Potency [1]
1 | COc1cc2ncnc(Nc3ccc(O)cc3)c2cc1OC | 4.46 | inactive | –
2 | C[C@@H]1C[C@H]2OC(=O)[C@@]3(C)CCC[C@](C)(C23)[C@@]1(O)CCC1=CC(=O)OC1O (stereo not given in full) | 9.16 | inactive | –
3 | COc1cc(C2Oc3c(OC)cc(CCCO)cc3C2CO)ccc1O (stereo not given) | -18.8 | inactive | –
4 | CC1=CC(=O)CC(C)(C)C1CO[C@@H]1O[C@H](CO)[C@@H](O)[C@H](O)[C@H]1O (stereo not given in full) | 6.25 | inactive | –
5 | Nc1nc2c(cnn2CCCc2ccc(O)cc2)c2nc(-c3ccco3)nn12 | -11 | inactive | –
6 | O=C(OC[C@@]1(O)CO[C@@H](O[C@H]2[C@H](Oc3ccc(O)cc3)O[C@H](CO)[C@@H](O)[C@@H]2O)[C@@H]1O)c1ccc(O)cc1 | -19.1 | inactive | –
7 | COc1cc(/C=C/C(=O)O[C@H]2[C@@H]3C=CO[C@@H](O[C@@H]4O[C@H](CO)[C@@H](O)[C@H](O)[C@H]4O)[C@@H]3[C@@]3(CO)O[C@@H]23)ccc1O | -2.29 | inactive | –
8 | COc1ccc(/C=C/C(=O)O[C@@H]2[C@@H](O)[C@@H](O)[C@H](O[C@@H]3C=C(CO)[C@H]4[C@H](O[C@@H]5O[C@H](CO)[C@@H](O)[C@H](O)[C@H]5O)OC=C[C@H]43)O[C@H]2C)cc1O | -6.87 | inactive | –
9 | COc1cccc2cc3c(c(O[C@@H]4O[C@H](CO[C@@H]5O[C@H](CO)[C@@H](O)[C@H](O)[C@H]5O)[C@@H](O)[C@H](O)[C@H]4O)c12)C(C)OC3=O (stereo not given in full) | 3.57 | inactive | –
10 | COC(=O)C[C@H]1[C@]2(C)C3=C(C)[C@H](c4ccoc4)C[C@H]3O[C@@H]2[C@H](OC(C)=O)C2[C@](C)(C(=O)OC)C=CC(=O)[C@@]21C (stereo not given in full) | 11.6 | inactive | –
11 | O=C(/C=C/c1ccccc1)O[C@@H]1[C@@H](CO)O[C@@](CO)(O[C@H]2O[C@H](CO)[C@@H](O)[C@H](O)[C@H]2O)[C@H]1O | -26 | inactive | –
12 | COc1cc2nc(N3CCN(C)CC3)nc(NC3CCN(Cc4ccccc4)CC3)c2cc1OC | 2.33 | inactive | –
13 | C=C1CC[C@@H]2[C@](C)(CO)[C@H](O)CC[C@@]2(C)[C@@H]1CC(O)C1=CCOC1=O (stereo not given in full) | -5.34 | inactive | –
14 | CC(C)n1nc(C#Cc2ccccc2)c2c(N)ncnc21 | 25 | inactive | –
15 | C=CC1C(OC2OC(CO)C(O)C(O)C2O)OC=C(C(=O)OC)C1CC1CC(=O)CC(CCc2ccc(O)cc2)O1 (stereo not given) | 19.6 | inactive | –
16 | COc1cc(C2Oc3c(OC)cc(/C=C/C(=O)OC[C@H]4O[C@@H](OC(C)(C)C(=O)O)[C@H](O)[C@@H](O)[C@@H]4O)cc3C2CO)ccc1O (stereo not given in full) | -9.16 | inactive | –
17 | C=C1CC[C@H]2[C@@](C)(CCC(O)[C@@]2(C)CO)[C@@H]1CCC1=CCOC1=O (stereo not given in full) | -11.5 | inactive | –
18 | COc1ccc(C)c2sc(NC(=O)c3ccncc3)nc12 | -15.7 | inactive | –
19 | COc1ccc(-c2ccc3c(N4CCOCC4C)nc(N4CCOCC4C)nc3n2)cc1CO (stereo not given) | 7.14 | inactive | –
20 | CC1=CC(=O)CC(C)(C)C1(O)CCC(C)O (stereo not given) | 0.893 | inactive | –
21 | OC[C@H]1O[C@@H](OCCc2ccccc2)[C@H](O[C@@H]2OC[C@](O)(CO)[C@H]2O)[C@@H](O)[C@@H]1O | -4.58 | inactive | –
22 | CC1=C2C[C@H]3OC(=O)[C@H](O)[C@@]4(O)[C@@H](C)[C@@H](O)[C@H](O)C([C@@]2(C)[C@H](O)[C@@H](O)C1)[C@@]34C (stereo not given in full) | -11.5 | inactive | –
23 | CNS(=O)(=O)c1ccccc1Nc1nc(Nc2ccc(N3CCN(C)CC3)cc2OC)ncc1Br | – | inactive | 9.53 µM (active)
24 | CC1(C)CC[C@]2(CO[C@@H]3O[C@H](CO)[C@@H](O)[C@H](O)[C@H]3O)[C@@H](O)C[C@]3(C)C(=CCC4[C@@]5(C)CC[C@H](O[C@@H]6O[C@H](CO[C@@H]7O[C@H](CO[C@@H]8OC[C@@H](O)[C@H](O)[C@H]8O)[C@@H](O)[C@H](O)[C@H]7O)[C@@H](O)[C@H](O)[C@H]6O)C(C)(C)C5CC[C@]43C)[C@@H]2C1 (stereo not given in full) | -2.68 | inactive | –
25 | COc1ccc(C2COc3cc(O)ccc3C2)c(O)c1OC (stereo not given) | -2.29 | inactive | –
